# Assay results from PubChem BioAssay (NCATS).
# Records with an inconclusive call do not appear. Unmarked numbers belong to inactive results. The source made the active and inactive calls. The call rests on the fitted dose curve; in most records, active means well fitted inhibition curve with a large enough effect; inconclusive means small, poorly fitted or top-dose-only effect; inactive means flat fitted curve, though single readings scatter.
# Tested on: CP266
# Test: qHTS profiling for inhibitors of Plasmodium falciparum proliferation (AID 504749); further: nearly all actives have a fitted effect of over 60% in size;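 on activity, negative = inhibition: 0% = DMSO vehicle and full inhibition = artemisinin control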
# Details: P. falciparum in erythrocytes, SYBR Green DNA, 72 h; series mostly up to 28.7 µM; activity, negative = inhibition: at the top concentration
# Procedure, shortened: (§1)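 Readout was DNA-dye fluorescence from lysed cultures, ex 485/em 535 nm. Parasitized red cells had grown 72 h with compound; data scaled between 0.29 uM artemisinin and DMSO wells and corrected using vehicle-only plates.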
# Potency means the concentration at half of the fitted maximal effect.
Structure (SMILES),"activity, negative = inhibition [%]",Potency
OCCN1CC(O)C(O)C(O)C1CO (centres undefined),-4.67,
COc1cc2c(cc1O)CCN[C@@]21CS[C@H]2c3c(OC(C)=O)c(C)c4c(c3C(COC1=O)N1C2C2c3c(cc(C)c(OC)c3O)CC([C@@H]1O)N2C)OCO4 (some centres undefined),,1.5 nM (active)
CC(CCC(=O)O)C1CCC2C3C(=O)C[C@@H]4CC(=O)CC[C@@]4(C)C3CC(=O)[C@]12C (some centres undefined),-2.94,
C[n+]1c2cc(N)ccc2cc2ccc(N)cc21,,1350 nM (active)
O=C(OC[C@@H]1O[C@@](O)(COC(=O)c2cccnc2)[C@H](OC(=O)c2cccnc2)[C@H]1OC(=O)c1cccnc1)c1cccnc1,-2.31,
O=[N+]([O-])O[C@H]1CO[C@H]2[C@@H]1OC[C@H]2O,0.369,
COc1cccc(OC)c1C(=O)NC1C(=O)N2C1SC(C)(C)C2C(=O)O (centres undefined),7.9,
NC[C@@H]1O[C@H](OC2[C@@H](CO)O[C@@H](OC3[C@H](O)[C@H](N)C[C@H](N)[C@H]3OC3O[C@H](CO)[C@@H](O)[C@H](O)[C@@H]3N)[C@H]2O)C(N)[C@H](O)[C@@H]1O (some centres undefined),-0.257,
Cc1ccc(S(=O)(=O)NC(=O)NC(C)Cc2ccccc2)cc1 (centres undefined),-8.51,
OCCOC[C@H]1O[C@H](OCCO)[C@H](OCCO)[C@@H](OCCO)[C@@H]1OCCO (tested in a mixture with another compound),-11.2,
C[S+](C)CC[C@H](N)C(=O)O,9.78,
CC[C@@H]1/C=C(\C)C[C@H](C)C[C@H](OC)[C@H]2O[C@@](O)(C(=O)C(=O)N3CCCC[C@H]3C(=O)O[C@H](/C(C)=C/[C@@H]3CC[C@H](Cl)[C@H](OC)C3)[C@H](C)[C@@H](O)CC1=O)[C@H](C)C[C@@H]2OC,-1.04,
NC(=O)C1CC2(NC(=O)NC2=O)c2cc(F)ccc2O1 (centres undefined),2.84,
CN1[C@@H]2CC[C@@H]1CC(OC(=O)[C@H](CO)c1ccccc1)C2 (some centres undefined),-2.77,
CC[C@@]1(O)C[C@H](O[C@H]2C[C@@H](N(C)C)[C@@H](O[C@H]3C[C@@H](O)[C@@H](O[C@H]4CCC(=O)[C@@H](C)O4)[C@@H](C)O3)[C@@H](C)O2)c2c(cc3c(c2O)C(=O)c2c(O)cccc2C3=O)[C@H]1C(=O)OC,,1200 nM (active)
CCCCCCCCCCCC(=O)OCC(O)C1OCC(O)C1O (centres undefined),-18.6,
C/C1=C2/[N-]C(C(CC(N)=O)[C@@]2(C)CCC(=O)NCC(C)OP(=O)([O-])O[C@H]2[C@@H](O)[C@@H](n3cnc4cc(C)c(C)cc43)O[C@@H]2CO)[C@]2(C)N=C(/C(C)=C3N=C(/C=C4N=C1C(CCC(N)=O)C\4(C)C)[C@@H](CCC(N)=O)[C@]\3(C)CC(N)=O)[C@@H](CCC(N)=O)[C@]2(C)CC(N)=O.CC(=O)O.[Co] (some centres undefined),-1.7,
CC1(C)OC[C@@H]2O[C@@]3(C(=O)O)OC(C)(C)O[C@@H]3[C@@H]2O1,-4.87,
Cc1ccccc1N1C(=O)c2cc(N)ccc2N/C1=C\F,-4.67,
CCC(C(=O)O)C1OC(C(C)C(O)C(C)C(=O)C(CC)C2OC3(C=CC(O)C4(CCC(C)(C5CCC(O)(CC)C(C)O5)O4)O3)C(C)CC2C)C(C)CC1C (centres undefined),,151 nM (active)
O=C1C(I)=CC(=C(c2cc(I)c(O)c(I)c2)c2ccccc2C(=O)O)C=C1I,-4.38,
NC(=O)NC(CCC(=O)O)C(=O)O (centres undefined),0.55,
COC1CC2CCC(C)[C@](O)(O2)C(=O)C(=O)N2CCCCC2C(=O)OC(C(C)CC2CCC(O)C(OC)C2)CC(=O)C(C)/C=C(/C)C(O)C(OC)C(=O)C(C)CC(C)C=CC=C/C=C\1C (some centres undefined),,6750 nM (active)
CC(=O)OCC(=O)[C@@]1(O)CCC2C3C[C@H](C)C4=CC(=O)C=CC4(C)C3C(O)CC21C (some centres undefined),-1.2,
CN[C@H](C)CCC=C(C)C,,536 nM (active)
CC1(C)C2CC[C@]1(C)[C@@H](O)C2,-6.78,
OCC1O[C@H](Oc2ccc(O)cc2)C(O)C(O)C1O (some centres undefined),-1.25,
Nc1nc(F)nc2c1ncn2[C@@H]1O[C@H](CO)[C@@H](O)[C@H]1O,-4.8,
CC1OC(OC2CCC3(C)C(CCC4C3CC(O)C3(C)C(C5=CC(=O)OC5)CCC43O)C2)CC(O)C1OC1CC(O)C(OC2CC(O)C(OC3OC(CO)C(O)C(O)C3O)C(C)O2)C(C)O1 (centres undefined),3.24,
CC1OC(OCC2OC(Oc3c(-c4ccc(OCCO)c(OCCO)c4)oc4cc(OCCO)cc(O)c4c3=O)C(O)C(O)C2O)[C@@H](O)C(O)C1O (some centres undefined),14.7,

# Tested on: CP268
# Test: as above
# Details: P. falciparum in erythrocytes, SYBR Green DNA, 72 h; series mostly up to 28.7 µM; activity, negative = inhibition: at the top concentration
# Procedure, shortened: as §1
Structure (SMILES),"activity, negative = inhibition",Potency
CCCCCCCCCCCCCCCC(=O)OC[C@H](O)[C@H]1OC[C@@H](O)[C@@H]1O,-6.25%,
CCCCC(=O)OCC(=O)[C@]1(O)Cc2c(O)c3c(c(O)c2[C@H](OC2CC(NC(=O)C(F)(F)F)C(O)C(C)O2)C1)C(=O)c1c(OC)cccc1C3=O (some centres undefined),,5360 nM (active)
C[C@H]1OC(OC2C(O)[C@@H](O)C(OC3C(O)[C@@H](O)C(O)O[C@@H]3CO)O[C@@H]2CO)[C@H](O)C(O)C1N[C@H]1C=C(CO)[C@@H](O)[C@H](O)C1O (some centres undefined),3.01%,
CCN(CC)CC(=O)Nc1c(C)cc(C)cc1C,-7.07%,
CC(=O)N[C@H]1[C@H](O[C@@H]2c3ccc(c(Cl)c3)Oc3cc4cc(c3O[C@@H]3O[C@H](CO)[C@@H](O)[C@H](O)C3C)Oc3ccc(cc3Cl)C[C@H]3NC(=O)[C@@H](N)c5ccc(O)c(c5)Oc5cc(O)cc(c5)[C@H](NC3=O)C(=O)N[C@H]4C(=O)N[C@H]3C(=O)N[C@@H]2C(=O)N[C@@H](C(=O)O)c2cc(O)cc(O[C@H]4O[C@H](CO)[C@@H](O)C(O)[C@@H]4O)c2-c2cc3ccc2O)O[C@H](CO)[C@@H](O)[C@@H]1O (some centres undefined),0.347% [at 12.8 µM],
NC(=O)c1ncn(C2OC(CO)C(O)C2O)c1N (centres undefined),-1.58%,
C[C@H]1[C@@H](OC(=O)CCC(=O)O)OC2OC3(C)CC[C@H]4[C@H](C)CC[C@@H]1[C@@]24OO3 (some centres undefined),,5.4 nM (active)
CC1(Cn2ccnn2)[C@H](C(=O)O)N2C(=O)C[C@H]2S1(=O)=O (some centres undefined),2.44%,
CN(C)CC/C=C1\c2ccccc2COc2ccc(CC(=O)O)cc21,-14.2%,
CCCC(=O)O[C@]1(C(=O)COC(C)=O)CC[C@H]2C3C[C@H](F)C4=CC(=O)C=CC4(C)[C@@]3(F)[C@@H](O)CC21C (some centres undefined),2.3%,
OCCN1CC(O)C(O)C(O)C1CO (centres undefined),5.52%,
COc1cc2c(cc1O)CCN[C@@]21CS[C@H]2c3c(OC(C)=O)c(C)c4c(c3C(COC1=O)N1C2C2c3c(cc(C)c(OC)c3O)CC([C@@H]1O)N2C)OCO4 (some centres undefined),,0.5 nM (active)
CC(CCC(=O)O)C1CCC2C3C(=O)C[C@@H]4CC(=O)CC[C@@]4(C)C3CC(=O)[C@]12C (some centres undefined),2.55%,
C[n+]1c2cc(N)ccc2cc2ccc(N)cc21,,757 nM (active)
O=C(OC[C@@H]1O[C@@](O)(COC(=O)c2cccnc2)[C@H](OC(=O)c2cccnc2)[C@H]1OC(=O)c1cccnc1)c1cccnc1,-3.08%,
O=[N+]([O-])O[C@H]1CO[C@H]2[C@@H]1OC[C@H]2O,-3.41%,
COc1cccc(OC)c1C(=O)NC1C(=O)N2C1SC(C)(C)C2C(=O)O (centres undefined),2.51%,

Structure (SMILES),"activity, negative = inhibition",Potency
NC[C@@H]1O[C@H](OC2[C@@H](CO)O[C@@H](OC3[C@H](O)[C@H](N)C[C@H](N)[C@H]3OC3O[C@H](CO)[C@@H](O)[C@H](O)[C@@H]3N)[C@H]2O)C(N)[C@H](O)[C@@H]1O (some centres undefined),1.58%,
Cc1ccc(S(=O)(=O)NC(=O)NC(C)Cc2ccccc2)cc1 (centres undefined),-0.969%,
OCCOC[C@H]1O[C@H](OCCO)[C@H](OCCO)[C@@H](OCCO)[C@@H]1OCCO (tested in a mixture with another compound),2.86%,
C[S+](C)CC[C@H](N)C(=O)O,-6.18%,
CC[C@@H]1/C=C(\C)C[C@H](C)C[C@H](OC)[C@H]2O[C@@](O)(C(=O)C(=O)N3CCCC[C@H]3C(=O)O[C@H](/C(C)=C/[C@@H]3CC[C@H](Cl)[C@H](OC)C3)[C@H](C)[C@@H](O)CC1=O)[C@H](C)C[C@@H]2OC,-4%,
NC(=O)C1CC2(NC(=O)NC2=O)c2cc(F)ccc2O1 (centres undefined),-9.77%,
CN1[C@@H]2CC[C@@H]1CC(OC(=O)[C@H](CO)c1ccccc1)C2 (some centres undefined),0.372%,
CC[C@@]1(O)C[C@H](O[C@H]2C[C@@H](N(C)C)[C@@H](O[C@H]3C[C@@H](O)[C@@H](O[C@H]4CCC(=O)[C@@H](C)O4)[C@@H](C)O3)[C@@H](C)O2)c2c(cc3c(c2O)C(=O)c2c(O)cccc2C3=O)[C@H]1C(=O)OC,,953 nM (active)
CCCCCCCCCCCC(=O)OCC(O)C1OCC(O)C1O (centres undefined),6.3%,
C/C1=C2/[N-]C(C(CC(N)=O)[C@@]2(C)CCC(=O)NCC(C)OP(=O)([O-])O[C@H]2[C@@H](O)[C@@H](n3cnc4cc(C)c(C)cc43)O[C@@H]2CO)[C@]2(C)N=C(/C(C)=C3N=C(/C=C4N=C1C(CCC(N)=O)C\4(C)C)[C@@H](CCC(N)=O)[C@]\3(C)CC(N)=O)[C@@H](CCC(N)=O)[C@]2(C)CC(N)=O.CC(=O)O.[Co] (some centres undefined),-4.35%,
CC1(C)OC[C@@H]2O[C@@]3(C(=O)O)OC(C)(C)O[C@@H]3[C@@H]2O1,-0.145%,
Cc1ccccc1N1C(=O)c2cc(N)ccc2N/C1=C\F,-1.17%,
CCC(C(=O)O)C1OC(C(C)C(O)C(C)C(=O)C(CC)C2OC3(C=CC(O)C4(CCC(C)(C5CCC(O)(CC)C(C)O5)O4)O3)C(C)CC2C)C(C)CC1C (centres undefined),,75.7 nM (active)
O=C1C(I)=CC(=C(c2cc(I)c(O)c(I)c2)c2ccccc2C(=O)O)C=C1I,-0.504%,
NC(=O)NC(CCC(=O)O)C(=O)O (centres undefined),-0.154%,
COC1CC2CCC(C)[C@](O)(O2)C(=O)C(=O)N2CCCCC2C(=O)OC(C(C)CC2CCC(O)C(OC)C2)CC(=O)C(C)/C=C(/C)C(O)C(OC)C(=O)C(C)CC(C)C=CC=C/C=C\1C (some centres undefined),,6010 nM (active)
CC(=O)OCC(=O)[C@@]1(O)CCC2C3C[C@H](C)C4=CC(=O)C=CC4(C)C3C(O)CC21C (some centres undefined),-2.65%,
